Tests used:
Assay in all cases: DAPPL (digital affinity profiling via proximity ligation, sequencing); 10 mM Tris-HCl pH 7.5, 50 mM NaCl, 1 mM DTT, 4% glycerol, room temperature, 30 min; GST-TFs on glutathione beads, 16-mer random dsDNA library, 0.1% formaldehyde crosslink after washing; high values mean tight binding
[1] = molecular target: T1, FLI1 (Homo sapiens, UniProt Q01543 1-452); conditions: protein: recombinant; tags: N-terminal GST; dsDNA, one strand shown
T1 sequence: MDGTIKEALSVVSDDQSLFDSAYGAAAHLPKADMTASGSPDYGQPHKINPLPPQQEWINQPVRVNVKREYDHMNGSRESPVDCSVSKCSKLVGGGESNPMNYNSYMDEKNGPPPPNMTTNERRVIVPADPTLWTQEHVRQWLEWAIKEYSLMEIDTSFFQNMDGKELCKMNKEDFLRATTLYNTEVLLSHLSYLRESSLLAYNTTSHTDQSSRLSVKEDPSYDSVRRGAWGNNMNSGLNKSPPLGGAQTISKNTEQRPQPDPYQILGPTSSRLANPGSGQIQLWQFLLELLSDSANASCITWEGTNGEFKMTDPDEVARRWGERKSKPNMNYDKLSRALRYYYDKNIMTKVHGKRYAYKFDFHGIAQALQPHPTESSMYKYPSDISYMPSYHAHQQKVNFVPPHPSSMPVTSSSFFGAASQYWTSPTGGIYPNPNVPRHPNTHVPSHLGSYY
Method in brief: (§1)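 Sequencing on an Illumina NextSeq500 followed washing, crosslinking with 0.1% formaldehyde, proximity ligation (BsaI/T4 ligase, 1 h, 37 °C) and PCR amplification of pools that had been incubated for 30 min at room temperature with 200 nmole of a random double-stranded 16-mer DNA library in Tris/NaCl/DTT/glycerol buffer. Each pool held DNA-barcoded human transcription factors, expressed in yeast as GST fusions and captured on glutathione beads, plus a tag-only sample. Binding signal is a hexamer's read frequency for a factor divided by its frequency in the tag-only sample.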

[2] = molecular target: T2, ELK1 (Homo sapiens, UniProt P19419 1-428); conditions: protein: recombinant; tags: N-terminal GST; dsDNA, one strand shown
T2 sequence: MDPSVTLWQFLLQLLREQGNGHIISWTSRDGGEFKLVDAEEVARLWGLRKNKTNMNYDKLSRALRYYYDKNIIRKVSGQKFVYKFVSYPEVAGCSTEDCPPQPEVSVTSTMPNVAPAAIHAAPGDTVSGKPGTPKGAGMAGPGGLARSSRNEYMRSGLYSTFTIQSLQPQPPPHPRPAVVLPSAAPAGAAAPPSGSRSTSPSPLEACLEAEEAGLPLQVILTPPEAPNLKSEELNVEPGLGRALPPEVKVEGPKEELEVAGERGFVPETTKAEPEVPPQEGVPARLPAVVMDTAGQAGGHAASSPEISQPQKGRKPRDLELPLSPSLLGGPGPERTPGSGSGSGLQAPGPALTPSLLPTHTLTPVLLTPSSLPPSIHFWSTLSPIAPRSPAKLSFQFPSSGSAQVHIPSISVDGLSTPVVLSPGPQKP
Method in brief: as §1

[3] = molecular target: T3, GABPA (Homo sapiens, UniProt Q06546 1-454); conditions: protein: recombinant; tags: N-terminal GST; dsDNA, one strand shown
T3 sequence: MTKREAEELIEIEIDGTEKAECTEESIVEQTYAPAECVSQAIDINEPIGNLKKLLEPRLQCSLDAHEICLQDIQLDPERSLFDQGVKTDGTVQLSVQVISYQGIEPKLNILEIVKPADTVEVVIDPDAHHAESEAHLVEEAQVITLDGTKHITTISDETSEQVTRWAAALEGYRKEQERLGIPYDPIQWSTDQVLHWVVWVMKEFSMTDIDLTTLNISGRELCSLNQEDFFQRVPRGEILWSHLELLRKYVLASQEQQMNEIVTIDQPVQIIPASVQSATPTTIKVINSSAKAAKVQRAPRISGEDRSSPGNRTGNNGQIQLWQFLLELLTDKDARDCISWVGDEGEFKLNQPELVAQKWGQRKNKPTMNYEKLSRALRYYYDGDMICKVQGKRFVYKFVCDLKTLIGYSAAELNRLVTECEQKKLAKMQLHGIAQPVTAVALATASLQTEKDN
Method in brief: as §1

[4] = molecular target: T4, ERG (Homo sapiens, UniProt P11308 1-479); conditions: protein: recombinant; tags: N-terminal GST; dsDNA, one strand shown
T4 sequence: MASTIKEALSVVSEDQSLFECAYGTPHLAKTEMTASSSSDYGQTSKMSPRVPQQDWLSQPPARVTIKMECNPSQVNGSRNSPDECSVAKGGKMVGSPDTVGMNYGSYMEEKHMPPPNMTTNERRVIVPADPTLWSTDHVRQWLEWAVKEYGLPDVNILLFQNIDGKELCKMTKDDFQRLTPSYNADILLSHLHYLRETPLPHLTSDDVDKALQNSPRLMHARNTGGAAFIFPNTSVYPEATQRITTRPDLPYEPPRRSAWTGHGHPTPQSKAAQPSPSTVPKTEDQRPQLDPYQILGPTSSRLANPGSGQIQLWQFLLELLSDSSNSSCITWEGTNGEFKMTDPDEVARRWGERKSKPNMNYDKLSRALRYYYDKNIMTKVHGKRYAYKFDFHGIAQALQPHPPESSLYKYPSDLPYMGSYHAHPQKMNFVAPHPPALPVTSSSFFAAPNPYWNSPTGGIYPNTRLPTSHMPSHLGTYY
Method in brief: as §1

[5] = molecular target: ELF1 (Homo sapiens, UniProt P32519 1-619); conditions: protein: recombinant; tags: N-terminal GST; dsDNA, one strand shown
Method in brief: as §1

[6] = molecular target: T5, EHF (Homo sapiens, UniProt Q9NZC4 1-300); conditions: protein: recombinant; tags: N-terminal GST; dsDNA, one strand shown
T5 sequence: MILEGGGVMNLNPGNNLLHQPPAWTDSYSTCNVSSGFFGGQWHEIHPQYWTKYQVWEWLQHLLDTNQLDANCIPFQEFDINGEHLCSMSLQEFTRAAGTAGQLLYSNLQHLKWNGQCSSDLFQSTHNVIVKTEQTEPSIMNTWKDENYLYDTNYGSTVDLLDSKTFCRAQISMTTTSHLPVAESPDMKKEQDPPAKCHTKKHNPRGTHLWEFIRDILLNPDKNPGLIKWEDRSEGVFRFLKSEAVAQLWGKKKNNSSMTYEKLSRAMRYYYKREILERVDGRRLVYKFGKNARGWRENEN
Method in brief: as §1

[7] = molecular target: SPI1 (Homo sapiens, UniProt P17947 1-270); conditions: protein: recombinant; tags: N-terminal GST; dsDNA, one strand shown
Method in brief: as §1

[8] = molecular target: SPIB (Homo sapiens, UniProt Q01892 1-262); conditions: protein: recombinant; tags: N-terminal GST; dsDNA, one strand shown
Method in brief: as §1

[9] = molecular target: T6, ELK3 (Homo sapiens, UniProt P41970 1-407); conditions: protein: recombinant; tags: N-terminal GST; dsDNA, one strand shown
T6 sequence: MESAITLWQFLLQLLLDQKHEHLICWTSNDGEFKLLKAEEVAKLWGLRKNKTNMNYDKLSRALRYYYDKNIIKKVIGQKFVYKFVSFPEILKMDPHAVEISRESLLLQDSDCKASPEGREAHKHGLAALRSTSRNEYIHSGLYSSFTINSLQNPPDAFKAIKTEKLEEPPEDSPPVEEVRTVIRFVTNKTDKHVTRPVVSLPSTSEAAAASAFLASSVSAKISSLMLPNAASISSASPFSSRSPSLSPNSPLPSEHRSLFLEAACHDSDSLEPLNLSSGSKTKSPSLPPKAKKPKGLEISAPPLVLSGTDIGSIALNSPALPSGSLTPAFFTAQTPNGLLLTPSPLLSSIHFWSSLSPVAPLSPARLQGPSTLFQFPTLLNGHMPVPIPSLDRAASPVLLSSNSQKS
Method in brief: as §1

[10] = molecular target: T7, FEV (Homo sapiens, UniProt Q99581 1-238); conditions: protein: recombinant; tags: N-terminal GST; dsDNA, one strand shown
T7 sequence: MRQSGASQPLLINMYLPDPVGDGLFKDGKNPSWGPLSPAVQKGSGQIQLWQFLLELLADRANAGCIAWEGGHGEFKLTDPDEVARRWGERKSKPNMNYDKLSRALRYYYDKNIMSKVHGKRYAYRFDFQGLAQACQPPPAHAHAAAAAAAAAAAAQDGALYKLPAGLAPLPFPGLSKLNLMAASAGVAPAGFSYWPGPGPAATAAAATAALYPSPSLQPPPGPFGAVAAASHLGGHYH
Method in brief: as §1

[11] = molecular target: ETV5 (Homo sapiens, UniProt P41161 1-510); conditions: protein: recombinant; tags: N-terminal GST; dsDNA, one strand shown
Method in brief: as §1

[12] = molecular target: HSF1 (Homo sapiens, UniProt Q00613 1-529); conditions: protein: recombinant; tags: N-terminal GST; chain copies: 3; dsDNA, one strand shown
Method in brief: as §1

[13] = molecular target: T8, SPIC (Homo sapiens, UniProt Q8N5J4 1-248); conditions: protein: recombinant; tags: N-terminal GST; dsDNA, one strand shown
T8 sequence: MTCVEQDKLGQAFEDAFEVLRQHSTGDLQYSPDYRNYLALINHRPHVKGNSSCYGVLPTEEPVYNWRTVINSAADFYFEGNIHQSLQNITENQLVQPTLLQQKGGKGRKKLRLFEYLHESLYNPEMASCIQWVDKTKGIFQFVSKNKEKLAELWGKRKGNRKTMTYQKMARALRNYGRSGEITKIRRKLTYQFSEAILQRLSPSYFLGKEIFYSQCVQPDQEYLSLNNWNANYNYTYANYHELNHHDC
Method in brief: as §1

[14] = molecular target: ELF4 (Homo sapiens, UniProt Q99607 1-663); conditions: protein: recombinant; tags: N-terminal GST; dsDNA, one strand shown
Method in brief: as §1

[15] = molecular target: T9, ELK4 (Homo sapiens, UniProt P28324-2 1-405); conditions: protein: recombinant; tags: N-terminal GST; dsDNA, one strand shown
T9 sequence: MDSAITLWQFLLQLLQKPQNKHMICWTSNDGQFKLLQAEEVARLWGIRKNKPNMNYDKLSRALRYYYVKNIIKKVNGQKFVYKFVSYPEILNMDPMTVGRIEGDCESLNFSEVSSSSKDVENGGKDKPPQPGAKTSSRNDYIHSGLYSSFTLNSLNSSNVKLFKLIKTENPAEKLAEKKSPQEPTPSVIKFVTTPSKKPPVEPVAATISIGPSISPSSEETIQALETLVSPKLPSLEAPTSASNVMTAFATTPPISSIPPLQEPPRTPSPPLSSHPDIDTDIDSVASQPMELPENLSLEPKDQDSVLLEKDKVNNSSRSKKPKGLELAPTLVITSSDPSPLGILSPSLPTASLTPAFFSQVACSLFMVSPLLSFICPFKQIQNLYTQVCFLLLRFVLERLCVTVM
Method in brief: as §1

[16] = molecular target: T10, ETV2 (Homo sapiens, UniProt O00321 1-342); conditions: protein: recombinant; tags: N-terminal GST; dsDNA, one strand shown
T10 sequence: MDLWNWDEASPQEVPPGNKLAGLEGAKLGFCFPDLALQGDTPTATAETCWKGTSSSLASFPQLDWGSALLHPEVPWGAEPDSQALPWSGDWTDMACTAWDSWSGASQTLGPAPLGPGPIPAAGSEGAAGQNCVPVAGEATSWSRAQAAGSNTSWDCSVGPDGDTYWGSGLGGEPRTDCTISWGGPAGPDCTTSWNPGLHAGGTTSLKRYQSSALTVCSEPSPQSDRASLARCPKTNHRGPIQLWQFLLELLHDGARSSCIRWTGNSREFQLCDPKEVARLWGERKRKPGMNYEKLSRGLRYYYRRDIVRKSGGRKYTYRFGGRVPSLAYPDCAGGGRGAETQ
Method in brief: as §1

[17] = molecular target: T11, ELF3 (Homo sapiens, UniProt P78545 1-371); conditions: protein: recombinant; tags: N-terminal GST; dsDNA, one strand shown
T11 sequence: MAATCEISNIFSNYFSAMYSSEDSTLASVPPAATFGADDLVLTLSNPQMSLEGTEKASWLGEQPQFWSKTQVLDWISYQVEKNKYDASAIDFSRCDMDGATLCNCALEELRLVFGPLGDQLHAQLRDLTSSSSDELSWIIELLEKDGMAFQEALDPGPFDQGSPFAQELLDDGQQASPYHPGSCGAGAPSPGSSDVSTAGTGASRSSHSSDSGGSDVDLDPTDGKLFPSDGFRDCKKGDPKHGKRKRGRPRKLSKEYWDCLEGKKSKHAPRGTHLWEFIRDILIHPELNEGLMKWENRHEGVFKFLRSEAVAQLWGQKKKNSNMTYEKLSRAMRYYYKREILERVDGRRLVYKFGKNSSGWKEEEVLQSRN
Method in brief: as §1

[18] = molecular target: CRX (Homo sapiens, UniProt O43186 1-299); conditions: protein: recombinant; tags: N-terminal GST; dsDNA, one strand shown
Method in brief: as §1

[19] = molecular target: ETV1 (Homo sapiens, UniProt P50549 1-477); conditions: protein: recombinant; tags: N-terminal GST; dsDNA, one strand shown
Method in brief: as §1

Chain of ETV1 (P50549 whole entry): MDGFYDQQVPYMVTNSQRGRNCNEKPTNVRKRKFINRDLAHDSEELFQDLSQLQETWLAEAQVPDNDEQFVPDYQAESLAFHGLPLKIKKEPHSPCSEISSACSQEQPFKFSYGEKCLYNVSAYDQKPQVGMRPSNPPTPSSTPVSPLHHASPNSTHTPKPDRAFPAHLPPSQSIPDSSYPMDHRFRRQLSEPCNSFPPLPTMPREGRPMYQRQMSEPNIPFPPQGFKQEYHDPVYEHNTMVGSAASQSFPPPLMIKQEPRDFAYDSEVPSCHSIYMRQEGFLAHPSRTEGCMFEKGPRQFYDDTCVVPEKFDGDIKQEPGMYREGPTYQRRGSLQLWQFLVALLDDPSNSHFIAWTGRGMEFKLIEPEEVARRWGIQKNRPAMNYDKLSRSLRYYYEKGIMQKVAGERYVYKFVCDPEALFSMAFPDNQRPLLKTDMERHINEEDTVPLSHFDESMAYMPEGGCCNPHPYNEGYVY
Chain of ELF1 (P32519 whole entry): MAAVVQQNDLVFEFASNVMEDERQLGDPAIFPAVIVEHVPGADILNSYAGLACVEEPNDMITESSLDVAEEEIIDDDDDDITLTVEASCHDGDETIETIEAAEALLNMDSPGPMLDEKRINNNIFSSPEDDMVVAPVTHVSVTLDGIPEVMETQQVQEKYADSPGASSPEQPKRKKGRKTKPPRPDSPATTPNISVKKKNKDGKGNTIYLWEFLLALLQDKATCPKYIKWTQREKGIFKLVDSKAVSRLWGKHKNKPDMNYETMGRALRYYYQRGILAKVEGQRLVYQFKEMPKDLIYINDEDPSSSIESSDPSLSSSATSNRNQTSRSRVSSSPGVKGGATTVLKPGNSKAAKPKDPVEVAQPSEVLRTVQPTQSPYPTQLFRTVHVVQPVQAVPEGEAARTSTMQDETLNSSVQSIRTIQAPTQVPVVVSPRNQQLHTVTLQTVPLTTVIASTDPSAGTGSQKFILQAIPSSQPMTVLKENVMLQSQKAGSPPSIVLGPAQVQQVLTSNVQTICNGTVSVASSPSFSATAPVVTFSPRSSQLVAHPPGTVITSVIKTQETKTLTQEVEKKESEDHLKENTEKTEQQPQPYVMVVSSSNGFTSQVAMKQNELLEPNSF
Chain of ETV5 (P41161 whole entry): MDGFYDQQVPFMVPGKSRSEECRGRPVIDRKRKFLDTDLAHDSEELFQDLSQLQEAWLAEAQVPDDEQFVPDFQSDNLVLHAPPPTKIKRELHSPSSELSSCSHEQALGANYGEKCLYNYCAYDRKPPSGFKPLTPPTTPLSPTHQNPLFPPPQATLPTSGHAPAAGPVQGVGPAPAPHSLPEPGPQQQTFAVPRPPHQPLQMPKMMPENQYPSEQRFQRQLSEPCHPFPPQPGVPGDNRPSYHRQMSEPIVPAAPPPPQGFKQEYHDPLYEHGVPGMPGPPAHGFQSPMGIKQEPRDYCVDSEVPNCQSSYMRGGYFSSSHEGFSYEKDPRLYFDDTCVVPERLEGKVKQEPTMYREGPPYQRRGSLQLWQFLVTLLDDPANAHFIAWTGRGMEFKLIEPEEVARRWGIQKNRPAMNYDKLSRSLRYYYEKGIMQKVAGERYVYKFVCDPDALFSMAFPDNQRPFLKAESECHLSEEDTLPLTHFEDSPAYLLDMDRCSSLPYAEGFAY
Chain of HSF1 (Q00613 whole entry): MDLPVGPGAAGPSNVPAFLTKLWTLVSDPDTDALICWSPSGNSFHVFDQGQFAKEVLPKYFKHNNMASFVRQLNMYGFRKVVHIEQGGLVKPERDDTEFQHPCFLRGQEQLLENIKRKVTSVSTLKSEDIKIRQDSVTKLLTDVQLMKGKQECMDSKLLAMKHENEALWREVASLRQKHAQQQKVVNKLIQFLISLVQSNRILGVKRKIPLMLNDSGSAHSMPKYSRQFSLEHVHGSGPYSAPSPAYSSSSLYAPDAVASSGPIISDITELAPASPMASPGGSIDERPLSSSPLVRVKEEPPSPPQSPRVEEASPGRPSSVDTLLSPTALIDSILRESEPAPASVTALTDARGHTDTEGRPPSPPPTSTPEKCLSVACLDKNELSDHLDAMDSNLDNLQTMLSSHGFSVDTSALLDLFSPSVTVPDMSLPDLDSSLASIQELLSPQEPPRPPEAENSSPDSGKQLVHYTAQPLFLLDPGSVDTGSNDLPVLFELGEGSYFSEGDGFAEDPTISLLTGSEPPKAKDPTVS
Chain of SPIB (Q01892 whole entry): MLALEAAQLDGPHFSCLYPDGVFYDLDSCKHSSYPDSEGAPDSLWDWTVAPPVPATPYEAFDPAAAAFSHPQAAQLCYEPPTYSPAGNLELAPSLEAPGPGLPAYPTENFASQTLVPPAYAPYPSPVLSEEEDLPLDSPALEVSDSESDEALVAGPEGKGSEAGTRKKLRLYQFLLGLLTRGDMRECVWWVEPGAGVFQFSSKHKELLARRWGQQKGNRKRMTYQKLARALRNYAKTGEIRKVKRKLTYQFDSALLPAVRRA
Chain of CRX (O43186 whole entry): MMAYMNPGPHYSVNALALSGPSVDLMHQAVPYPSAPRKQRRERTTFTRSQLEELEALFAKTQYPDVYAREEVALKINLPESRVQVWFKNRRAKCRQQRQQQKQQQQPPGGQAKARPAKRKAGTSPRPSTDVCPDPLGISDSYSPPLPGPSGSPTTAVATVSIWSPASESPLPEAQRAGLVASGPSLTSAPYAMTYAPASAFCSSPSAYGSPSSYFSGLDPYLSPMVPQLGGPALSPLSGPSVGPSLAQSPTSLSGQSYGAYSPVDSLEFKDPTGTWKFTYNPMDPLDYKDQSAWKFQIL
Chain of ELF4 (Q99607 whole entry): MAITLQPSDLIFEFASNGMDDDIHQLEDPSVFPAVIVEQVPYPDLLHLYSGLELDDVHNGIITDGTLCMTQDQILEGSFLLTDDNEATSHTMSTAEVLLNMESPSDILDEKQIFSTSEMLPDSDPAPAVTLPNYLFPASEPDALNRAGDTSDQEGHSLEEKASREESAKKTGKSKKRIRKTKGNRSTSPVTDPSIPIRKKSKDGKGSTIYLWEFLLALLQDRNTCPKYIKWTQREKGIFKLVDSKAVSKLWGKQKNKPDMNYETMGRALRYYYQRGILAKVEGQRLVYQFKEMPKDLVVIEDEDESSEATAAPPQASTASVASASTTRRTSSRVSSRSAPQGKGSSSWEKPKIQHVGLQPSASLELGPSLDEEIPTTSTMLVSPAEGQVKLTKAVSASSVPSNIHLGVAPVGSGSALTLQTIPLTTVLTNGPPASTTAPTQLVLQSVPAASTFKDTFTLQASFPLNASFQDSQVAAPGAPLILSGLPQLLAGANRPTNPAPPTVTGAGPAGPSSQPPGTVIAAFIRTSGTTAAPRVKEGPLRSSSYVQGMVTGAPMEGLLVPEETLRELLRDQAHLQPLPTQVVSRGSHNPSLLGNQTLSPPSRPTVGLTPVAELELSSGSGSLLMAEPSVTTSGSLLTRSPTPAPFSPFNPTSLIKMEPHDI

## TTGTTT
[1]
  binding signal: 1.46 fold enrichment (6-mer frequency, TF over GST control)
[2]
  binding signal: 1.45 fold enrichment (6-mer frequency, TF over GST control)
[3]
  binding signal: 1.36 fold enrichment (6-mer frequency, TF over GST control)
[4]
  binding signal: 1.6 fold enrichment (6-mer frequency, TF over GST control)
[5]
  binding signal: 1.37 fold enrichment (6-mer frequency, TF over GST control)
[6]
  binding signal: 1.51 fold enrichment (6-mer frequency, TF over GST control)
[7]
  binding signal: 1.28 fold enrichment (6-mer frequency, TF over GST control)
[8]
  binding signal: 1.52 fold enrichment (6-mer frequency, TF over GST control)
[9]
  binding signal: 1.49 fold enrichment (6-mer frequency, TF over GST control)
[10]
  binding signal: 1.45 fold enrichment (6-mer frequency, TF over GST control)
[11]
  binding signal: 1.53 fold enrichment (6-mer frequency, TF over GST control)
[12]
  binding signal: 1.24 fold enrichment (6-mer frequency, TF over GST control)
[13]
  binding signal: 1.08 fold enrichment (6-mer frequency, TF over GST control)
[14]
  binding signal: 1.44 fold enrichment (6-mer frequency, TF over GST control)
[15]
  binding signal: 1.61 fold enrichment (6-mer frequency, TF over GST control)
[16]
  binding signal: 1.32 fold enrichment (6-mer frequency, TF over GST control)
[17]
  binding signal: 1.61 fold enrichment (6-mer frequency, TF over GST control)
[18]
  binding signal: 1.45 fold enrichment (6-mer frequency, TF over GST control)
[19]
  binding signal: 1.38 fold enrichment (6-mer frequency, TF over GST control)

Reference: paper PMC7862700, “An all-to-all approach to the identification of sequence-specific readers for epigenetic DNA modifications on cytosine”
